Values joined by “and” are separate entries in the source; they are usually repeats but may differ in a detail not shown here. Equal entries are not always repeated. The whole screen tested about 340,000 compounds, of which about 500 (0.15%) were called active.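 Rule for the calls: active = mean replicate inhibition of at least 30%, or all replicates individually reaching that 30% level; inactive = mean below 30% and not every replicate reaching it.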 The full list was thinned out, with actives kept by preference.

This assay deals with Endoplasmic reticulum aminopeptidase 1 (Homo sapiens) (UniProt Q9NZ08). Nature of the assay: human ERAP1 aminopeptidase inhibitors, primary screen, biochemical, single point, plate reader (AID 652197).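 Note: 0% = neutral control wells and 100% = L-leucinethiol positive control wells.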 The note with it: recombinant ERAP1, Leu-AMC fluorescence, 60 min; at 10.7 µM; hits give high values.
Endoplasmic reticulum aminopeptidase 1 (Homo sapiens), sequence (Q9NZ08 whole entry, looked up): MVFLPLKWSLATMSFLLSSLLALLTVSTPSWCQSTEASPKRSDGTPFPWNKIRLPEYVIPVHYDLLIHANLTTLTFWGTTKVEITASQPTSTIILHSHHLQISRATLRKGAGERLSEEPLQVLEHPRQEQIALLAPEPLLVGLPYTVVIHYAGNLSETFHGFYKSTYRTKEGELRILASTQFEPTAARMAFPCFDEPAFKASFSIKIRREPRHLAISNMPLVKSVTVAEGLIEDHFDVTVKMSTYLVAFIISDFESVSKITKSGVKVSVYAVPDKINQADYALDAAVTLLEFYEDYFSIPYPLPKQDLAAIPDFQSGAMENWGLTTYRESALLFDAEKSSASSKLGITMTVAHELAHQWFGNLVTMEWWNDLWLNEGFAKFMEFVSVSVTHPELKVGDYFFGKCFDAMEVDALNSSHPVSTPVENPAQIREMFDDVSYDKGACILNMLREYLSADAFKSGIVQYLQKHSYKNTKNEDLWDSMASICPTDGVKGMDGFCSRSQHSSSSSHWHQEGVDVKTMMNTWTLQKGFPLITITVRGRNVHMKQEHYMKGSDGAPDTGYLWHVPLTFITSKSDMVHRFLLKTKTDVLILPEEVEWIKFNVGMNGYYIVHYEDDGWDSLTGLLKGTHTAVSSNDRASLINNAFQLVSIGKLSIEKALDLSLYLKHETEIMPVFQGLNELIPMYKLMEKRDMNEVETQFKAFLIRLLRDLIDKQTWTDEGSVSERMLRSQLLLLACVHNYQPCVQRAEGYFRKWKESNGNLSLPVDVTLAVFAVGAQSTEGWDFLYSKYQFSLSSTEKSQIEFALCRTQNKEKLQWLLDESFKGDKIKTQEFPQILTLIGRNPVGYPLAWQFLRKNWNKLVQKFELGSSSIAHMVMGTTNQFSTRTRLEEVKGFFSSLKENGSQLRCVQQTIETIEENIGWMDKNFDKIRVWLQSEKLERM
With `O=C(N[C@H]1CC[C@@H](CCNS(=O)(=O)c2ccccc2)O[C@H]1CO)c1cccnc1`, the inhibition was -2.04% (inactive).

As to `Cc1ccc(CNC(=O)COC(=O)C2CCC2)cc1`, the inhibition is 1.31% (inactive).

Consider `C[C@@H]1CCCCO[C@@H](CN(C)Cc2ccc3c(c2)OCO3)[C@@H](C)CN([C@@H](C)CO)C(=O)c2cc(NC(=O)C3CCCCC3)ccc2O1`, for which the inhibition is -1.88% (inactive).

For `C/C=C/c1ccc(C2[C@H]3CNC[C@@H]2N3C(=O)Nc2cc(F)ccc2F)cc1` (stereo partly drawn), the inhibition is 0.659% (inactive) and 1.15% (inactive).

`C[C@@H](NC(=O)C[C@H]1C=C[C@@H](NC(=O)CN2CCOCC2)[C@@H](CO)O1)c1ccccc1`: the inhibition was 9% (inactive).

Turning to `Cc1nc2ccc(N)nc2nc1C`, the inhibition is 31.2% (active).

Consider `O=C(Nc1cccc([N+](=O)[O-])c1)Nn1cnnc1`, for which the inhibition is -4.32% (inactive).

Consider `CC(C)C#Cc1cnc2c(c1)C(=O)N([C@H](C)CO)C[C@H](C)[C@@H](CN(C)C(=O)Nc1cc(F)ccc1F)O2`, for which the inhibition is 1.03% (inactive).

For `Cc1ccc(-c2ccccc2[C@H]2[C@@H](C#N)N(c3ncc(-c4ccccc4)s3)[C@@H]2CO)cc1`, the inhibition was -2.75% (inactive).

Regarding `Cc1ccc(CCCOC(=O)C[N+]2(C)CCCC2)cc1`, the inhibition was 106% (active).

`CCC(=O)N(CCc1ccccc1)Cc1cc2cc(C)ccc2[nH]c1=O`: the inhibition was -2.61% (inactive).

Consider `Cc1noc(C)c1S(=O)(=O)Nc1cccc2c1O[C@@H](CN(C)S(=O)(=O)c1cn(C)cn1)[C@@H](C)CN([C@H](C)CO)C2=O`, for which the inhibition is 1.15% (inactive).

Turning to `COc1ccc2c3c(n(C)c2c1)[C@@H](CO)N(C(=O)CN1CCOCC1)CC31CCN(C(=O)C2CC2)CC1`, the inhibition was -0.976% (inactive).

In the case of `CN(C)C(=O)c1cccc(-c2ccc([C@H]3[C@H]4CN(C(=O)Cc5ccccc5)CC(=O)N4[C@H]3CO)cc2)c1`, the inhibition is 1.83% (inactive).

Consider `CC(C)NC(=O)N[C@H]1CC[C@@H](CC(=O)NCc2ccc(Oc3ccccc3)cc2)O[C@@H]1CO`, for which the inhibition was -0.517% (inactive).

For the compound `COc1ccc(S(=O)(=O)Nc2ccc3c(c2)C(=O)N([C@@H](C)CO)C[C@H](C)[C@H](CN(C)S(=O)(=O)c2c(C)noc2C)OCCCC[C@@H](C)O3)cc1`, the inhibition is -3.22% (inactive).

Consider `COc1ccc(NC(=O)N(C)C[C@@H]2OCCCC[C@H](C)Oc3ccc(NS(=O)(=O)c4cccs4)cc3C(=O)N([C@@H](C)CO)C[C@@H]2C)cc1`, for which the inhibition is -4.78% (inactive).

With `Cc1c(C)c2c(OCC(=O)NCCCO)cc3c(c2oc1=O)CCC(C)(C)O3`, the inhibition is 1.62% (inactive).

For `O=C(C[C@H]1CC[C@H]2NC[C@@H](O)COC[C@@H]2O1)NCCN1CCCC1`, the inhibition was 1.06% (inactive).

With `CO[C@@H]1CC[C@@H]2CCOc3ccc(C#N)cc3C(=O)N(C)C[C@@H](OC)[C@@H](C)C(=O)N(C)C[C@H]1O2`, the inhibition is -4.56% (inactive).

In the case of `COc1ccccc1S(=O)(=O)N[C@@H]1CC[C@H](CC(=O)N2CCOCC2)O[C@@H]1CO`, the inhibition was -0.783% (inactive).

Take `COc1ccc(C(=O)NCc2nnc(SCC(=O)NC3=NCCS3)n2C)cc1`: the inhibition is 1.94% (inactive).

With `CO[C@@H]1CC[C@@H]2CCOc3c(C#N)cccc3C(=O)N(C)C[C@@H](OC)[C@@H](C)C(=O)N(C)C[C@H]1O2`, the inhibition was -3.74% (inactive).

On to `CO[C@@H]1CN(C)C(=O)c2ccc(NC(=O)Nc3cc(F)ccc3F)cc2OC[C@@H](C)N(C)C[C@@H]1C`, for which the inhibition was 2.65% (inactive).

For the compound `O=C(C[C@H]1CC[C@H]2[C@@H](COC[C@@H](O)CN2C(=O)Nc2ccc(C(F)(F)F)cc2)O1)NC1Cc2ccccc2C1`, the inhibition is 3.19% (inactive).

With `O=C(C[C@@H]1CC[C@H](NC(=O)CN2CCOCC2)[C@@H](CO)O1)NCCc1ccccc1`, the inhibition is 0.528% (inactive).

For the compound `CN1C(=O)c2cc(NS(=O)(=O)CC(F)(F)F)ccc2OC[C@H]2O[C@@H](CC(=O)NCc3ccc(Cl)c(Cl)c3)CC[C@@H]21`, the inhibition was -2.14% (inactive).

For `O=C(c1cccc(F)c1)N1CC[C@@H]2[C@H](CO)Nc3ccc(-c4ccccc4)cc3[C@@H]21`, the inhibition is -0.032% (inactive).

For `COc1ccc(NC(=O)Nc2ccc3c(c2)C(=O)N([C@@H](C)CO)C[C@@H](C)[C@H](CN(C)S(=O)(=O)c2cccs2)O3)cc1`, the inhibition is 2.02% (inactive).

As to `COc1ccccc1C#Cc1ccc([C@@H]2[C@H](CO)N3CCCCN(CCC(F)(F)F)C[C@@H]23)cc1`, the inhibition is -1.03% (inactive).

Consider `O=C(Nc1cc(F)ccc1F)N[C@H]1CC[C@@H](CCn2cc(C3CCCC3)nn2)O[C@@H]1CO`, for which the inhibition is 0.545% (inactive).

In the case of `CCCC(=O)Nc1ccc2c(c1)OC[C@@H](C)N(CC1CCOCC1)C[C@H](C)[C@H](OC)CN(C)C2=O`, the inhibition is 6.53% (inactive).

On to `C[C@@H]1CN([C@@H](C)CO)C(=O)c2cc(NC(=O)C3CCCCC3)ccc2O[C@@H](C)CCCCO[C@H]1CN(C)C(=O)CCC(F)(F)F`, for which the inhibition was -1.11% (inactive).

For `O=C(Nc1ccccc1F)N1CC(=O)N2[C@H](CO)[C@H](c3ccc(C#CC4CC4)cc3)[C@@H]2C1`, the inhibition was -1.09% (inactive).

On to `COc1ccc(CC2c3cc(OC)c(OC)cc3CC[N+]2(C)CCC(=O)OCCCCCOC(=O)CC[N+]2(C)CCc3cc(OC)c(OC)cc3C2Cc2ccc(OC)c(OC)c2)cc1OC` (stereo not drawn), for which the inhibition is -5.26% (inactive).

For `O=C(Nc1ccc(F)cc1)N[C@H]1CC[C@H](CCn2cc(C3(O)CCCC3)nn2)O[C@@H]1CO`, the inhibition is -1.65% (inactive).

Take `CCCNC(=O)C[C@H]1C[C@H]2c3cc(NC(=O)COC)ccc3O[C@H]2[C@H](CO)O1`: the inhibition is 0.774% (inactive).

As for `COc1ccccc1CN1[C@H](CO)[C@@H](c2ccccc2)C12CN(C(=O)c1cnccn1)C2`, the inhibition was 0.797% (inactive).

Take `COCCNC(=O)CSc1nc(N)c(NC(=O)c2ccco2)c(=O)[nH]1`: the inhibition is -7.96% (inactive).

With `COc1ccc(S(=O)(=O)N(C)C[C@@H]2Oc3ccc(NC(=O)C4CC4)cc3CC(=O)N([C@@H](C)CO)C[C@H]2C)cc1`, the inhibition was -1.45% (inactive).

For `COc1ccc(C(=O)NCc2nnc(SCCOc3ccccc3)n2C)cc1`, the inhibition is 31.3% (active).

On to `O=C(CN1C(=O)NC2(CCCCC2)C1=O)N1CCN(C(=O)c2cccs2)CC1`, for which the inhibition is 37.4% (active).

On to `CO[C@@H]1CC[C@@H]2CCOc3c(C#N)cccc3C(=O)N(C)C[C@H](C)C(=O)N(C)C[C@H]1O2`, for which the inhibition was 0.999% (inactive).

(Values after PubChem BioAssay AID652197 (Broad Institute, 2013).)
